Assay results: ChEMBL document CHEMBL3988442, “University of Dundee, Small-Polar-MMV Screening Library” (2021)

biological target: T1, Aspartate--tRNA(Asp/Asn) ligase (Mycobacterium tuberculosis (strain ATCC 25618 / H37Rv)) (UniProt P9WFW3); test: Assay for Asp RNA synthetase-1 from Mycobacterium tuberculosis; type: functional; parameters: scale not given: direction of the effect not stated beside the values; conditions: 30 µM; also: in the data most compounds retested in dose-response had high values
T1 sequence (whole entry): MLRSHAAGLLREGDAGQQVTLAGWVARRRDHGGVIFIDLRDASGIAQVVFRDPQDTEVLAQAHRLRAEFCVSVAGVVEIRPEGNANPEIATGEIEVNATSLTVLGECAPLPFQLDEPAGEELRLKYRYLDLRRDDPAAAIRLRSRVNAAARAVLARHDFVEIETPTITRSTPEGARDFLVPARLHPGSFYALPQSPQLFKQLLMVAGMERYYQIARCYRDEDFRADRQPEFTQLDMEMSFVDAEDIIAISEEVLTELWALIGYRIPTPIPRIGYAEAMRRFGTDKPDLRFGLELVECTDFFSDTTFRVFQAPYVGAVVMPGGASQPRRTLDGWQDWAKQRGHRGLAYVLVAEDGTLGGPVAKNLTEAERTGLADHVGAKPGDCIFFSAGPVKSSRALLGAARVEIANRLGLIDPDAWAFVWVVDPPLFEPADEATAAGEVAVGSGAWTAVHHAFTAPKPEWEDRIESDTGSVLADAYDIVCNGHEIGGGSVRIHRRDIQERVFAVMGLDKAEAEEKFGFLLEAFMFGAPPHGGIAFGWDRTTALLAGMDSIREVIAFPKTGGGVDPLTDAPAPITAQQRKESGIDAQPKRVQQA

Compound	Percent Effect [%]
CCCC(=O)Nc1sc(C(=O)OCC)c(C)c1C#N	-1.82
COC1COC2(CCN(Cc3ccccc3Cl)CC2)C1 (stereo not given)	3.77
O=C(c1cccc(S(=O)(=O)NCCCc2ccco2)c1)N1CCOCC1	6.79
Cc1ncncc1C(=O)Nc1cnn(CC(=O)NC2CCCC2)c1	-6.25
O=C(C[C@@H]1COC[C@H]2CN(Cc3ccc(F)cc3)C[C@@H]12)N1CCCCO1	3.14
Cc1ccc(NC2CCN(C(=O)Cc3cccc(F)c3)CC2)nn1	14.3
CC(C)c1cc(NCC(C)N2CCCC2)n2nccc2n1 (stereo not given)	1.77
Cc1nccn1C1CCCN(C(=O)c2ccc3c(c2)nnn3C)C1 (stereo not given)	-1.94
Cc1ccc(-c2nc(CN3CCn4c(nnc4C4CC4)C3)cs2)o1	-4.03
Cc1ccc(F)cc1NC(=O)NCC(C)N1CCOCC1 (stereo not given)	-1.14
c1cnn(CC2CN(CCc3ccncc3)CCO2)c1 (stereo not given)	2.1
N#Cc1cccc(S(=O)(=O)N2CCCCC2CCN2CCCC2=O)c1 (stereo not given)	-2.87
Cc1nnc(CN2CCC(N(C)Cc3nnc(C4CC4)n3C)C2)o1 (stereo not given)	-1.43
CN(C)c1ccc(CCNC(=O)NCc2ccc(N(C)C)nc2)cc1	2.84
Cc1ccc(CN2CCc3c(C(=O)N(C)C)nn(C)c3C2)s1	1.82
CC1=Nc2c(c(=O)[nH]n2C(C)C)C(c2ccc(F)c(F)c2)S1 (stereo not given)	1.86
CSCCCN1CCCC1c1noc(C)n1 (stereo not given)	1.68
COCCC(=O)N1C[C@@H]2COC[C@]2(COCc2cccnc2)C1	2.14
CN(C)S(=O)(=O)N1CC[C@]2(C[C@H](Oc3ncccc3F)CO2)C1	2.03
Cc1ncccc1O[C@H]1CCN(C(=O)Cc2cccs2)CC[C@@H]1O	-2.28

Compound	Percent Effect [%]
Cc1cnn(CC2CN(CC(=O)N(C)c3nccs3)CCO2)c1 (stereo not given)	-6.72
c1csc(CN2Cc3nccn3CC(Cn3cncn3)C2)n1 (stereo not given)	-2.48
COc1ccc(CN2CCC3(CC(=O)N(c4cncnc4)C3)C2)cc1 (stereo not given)	0.382
O=C(NCC(O)CN1CCc2ccccc2C1)Nc1cccnc1 (stereo not given)	-0.98
CC(C)c1nc2c(n1C)CCN(Cc1nc(-c3cccs3)no1)C2	-1.02
O=C(CCc1ccccn1)N1CCc2cc(Cl)cc(Cl)c2C1	15.8
CC1CN(C(=O)CN(Cc2ccco2)C2CC2)CCO1 (stereo not given)	3.17
Cc1nc(C)n(C2CCCN(C(=O)c3cc(C(N)=O)cs3)C2)n1 (stereo not given)	-5.92
CCOCCN1CCN(Cc2nc(C3CC3)no2)CC1CC (stereo not given)	-4.28
COCCN(C)CCN1CC2(CCN(C3CCCOC3)CC2)OC1=O (stereo not given)	3.6
CN(Cc1nc2c(cnn2C)c(=O)[nH]1)Cc1ccc(F)cc1F	-2.26
CCn1c(C)cc(C(=O)N2CCCC(n3nc(C)nc3C)C2)c1C (stereo not given)	-4.26
Cc1n[nH]c(C)c1-c1cnc(CC2CCN(C)C2)cn1 (stereo not given)	-0.897
COc1c(CNCc2ccc(C(=O)N(C)C)cc2)c(C)nn1C	2.9
CCCN(C(=O)COC)c1nc2c(s1)CCc1c-2cnn1C	-1.78
Fc1ccccc1Cc1noc(CN2CCCC(CN3CCCC3)C2)n1 (stereo not given)	-0.254
Cc1nc(C)n(C2CCCN(C(=O)c3sccc3C3CC3)C2)n1 (stereo not given)	-3.11
Cn1cnnc1C1CCCN(C(=O)c2cc(Cl)c3c(c2)OCO3)C1 (stereo not given)	-5.25
CCCNC(=O)NCc1cccnc1OC	-6.48
O=C1[C@@H]2CCN(Cc3ccoc3)C[C@@H]2OCCN1c1ccccc1	-0.779

biological target: Shiga toxin 2 (Escherichia coli O157:H7) (UniProt P09385+P09386); test: E. coli 0.157:H7 Shiga Toxin SOP - stx2 screening assay; type: functional; parameters: scale not given: direction of the effect not stated beside the values; conditions: 30 µM

Compound	Percent Effect [%]
CCCC(=O)Nc1sc(C(=O)OCC)c(C)c1C#N	7.46
COC1COC2(CCN(Cc3ccccc3Cl)CC2)C1 (stereo not given)	-11.8
O=C(c1cccc(S(=O)(=O)NCCCc2ccco2)c1)N1CCOCC1	-0.897
Cc1ncncc1C(=O)Nc1cnn(CC(=O)NC2CCCC2)c1	-10.6
O=C(C[C@@H]1COC[C@H]2CN(Cc3ccc(F)cc3)C[C@@H]12)N1CCCCO1	-37.2
Cc1ccc(NC2CCN(C(=O)Cc3cccc(F)c3)CC2)nn1	11.3
CC(C)c1cc(NCC(C)N2CCCC2)n2nccc2n1 (stereo not given)	-11.9
Cc1nccn1C1CCCN(C(=O)c2ccc3c(c2)nnn3C)C1 (stereo not given)	16.2
Cc1ccc(-c2nc(CN3CCn4c(nnc4C4CC4)C3)cs2)o1	-88.7
Cc1ccc(F)cc1NC(=O)NCC(C)N1CCOCC1 (stereo not given)	-35
c1cnn(CC2CN(CCc3ccncc3)CCO2)c1 (stereo not given)	17.1
N#Cc1cccc(S(=O)(=O)N2CCCCC2CCN2CCCC2=O)c1 (stereo not given)	-20.4
Cc1nnc(CN2CCC(N(C)Cc3nnc(C4CC4)n3C)C2)o1 (stereo not given)	18.5
CN(C)c1ccc(CCNC(=O)NCc2ccc(N(C)C)nc2)cc1	5.6
Cc1ccc(CN2CCc3c(C(=O)N(C)C)nn(C)c3C2)s1	3.56
CC1=Nc2c(c(=O)[nH]n2C(C)C)C(c2ccc(F)c(F)c2)S1 (stereo not given)	22.2
CSCCCN1CCCC1c1noc(C)n1 (stereo not given)	11.3
COCCC(=O)N1C[C@@H]2COC[C@]2(COCc2cccnc2)C1	-6.81
CN(C)S(=O)(=O)N1CC[C@]2(C[C@H](Oc3ncccc3F)CO2)C1	2.42
Cc1ncccc1O[C@H]1CCN(C(=O)Cc2cccs2)CC[C@@H]1O	-7.15

Compound	Percent Effect [%]
Cc1cnn(CC2CN(CC(=O)N(C)c3nccs3)CCO2)c1 (stereo not given)	11
c1csc(CN2Cc3nccn3CC(Cn3cncn3)C2)n1 (stereo not given)	-4.98
COc1ccc(CN2CCC3(CC(=O)N(c4cncnc4)C3)C2)cc1 (stereo not given)	-11.8
O=C(NCC(O)CN1CCc2ccccc2C1)Nc1cccnc1 (stereo not given)	-22.8
CC(C)c1nc2c(n1C)CCN(Cc1nc(-c3cccs3)no1)C2	-0.957
O=C(CCc1ccccn1)N1CCc2cc(Cl)cc(Cl)c2C1	-69.6
CC1CN(C(=O)CN(Cc2ccco2)C2CC2)CCO1 (stereo not given)	18.9
Cc1nc(C)n(C2CCCN(C(=O)c3cc(C(N)=O)cs3)C2)n1 (stereo not given)	-13.1
CCOCCN1CCN(Cc2nc(C3CC3)no2)CC1CC (stereo not given)	9.42
COCCN(C)CCN1CC2(CCN(C3CCCOC3)CC2)OC1=O (stereo not given)	-60.6
CN(Cc1nc2c(cnn2C)c(=O)[nH]1)Cc1ccc(F)cc1F	-10.7
CCn1c(C)cc(C(=O)N2CCCC(n3nc(C)nc3C)C2)c1C (stereo not given)	16
Cc1n[nH]c(C)c1-c1cnc(CC2CCN(C)C2)cn1 (stereo not given)	-18.2
COc1c(CNCc2ccc(C(=O)N(C)C)cc2)c(C)nn1C	-13.9
CCCN(C(=O)COC)c1nc2c(s1)CCc1c-2cnn1C	-37.9
Fc1ccccc1Cc1noc(CN2CCCC(CN3CCCC3)C2)n1 (stereo not given)	11.5
Cc1nc(C)n(C2CCCN(C(=O)c3sccc3C3CC3)C2)n1 (stereo not given)	10.4
Cn1cnnc1C1CCCN(C(=O)c2cc(Cl)c3c(c2)OCO3)C1 (stereo not given)	-2.91
CCCNC(=O)NCc1cccnc1OC	-26.6
O=C1[C@@H]2CCN(Cc3ccoc3)C[C@@H]2OCCN1c1ccccc1	4.03
